Screening data: PubChem, National Center for Advancing Translational Sciences (NCATS)
A selection: hits, their analogues and other compounds. The true share with any hit is near 19%.
KB-V1 MDR tox – qHTS assay for MDR1-selective chemotherapeutics: Primary screen using the drug-selected MDR subline cells KB-V1; Potency, µM (highest dose often 46.1 µM), usual class: cytotoxic; KB-V1 MDR cells viability, CellTiter-Glo, 72 h; 400,000 tested, 3.4% active; note: nearly all actives have a fitted effect of over 60% in size
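Luminescent ATP read-out (CellTiter-Glo, 10 min) measures survival of drug-selected KB-V1 MDR cells after 72 h, 37 degrees C compound exposure. Medium: phenol-red-free DMEM, 10% FBS. Values from fitted concentration-response curves.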
DT40 TDP1 no CPT – qHTS for Inhibitors of human tyrosyl-DNA phosphodiesterase 1 (TDP1): qHTS in cells in absence of CPT; DT40 Tdp1-/- hTDP1 cells, no CPT, ATP luminescence, 48 h; Potency, µM (doses to about 46.2 µM), inactives show at the top dose activity change, negative = growth inhibition, usual class: inhibitors; 420,000 tested, 15% active; note: nearly all actives have a fitted effect of over 55% in size
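Readout: luminescence from CellTiter-Glo after 30 min in the dark at RT. Cells: DT40 Tdp1-/- with stable hTDP1, 400/well. Exposure: compounds alone, ≥48 hr, 37 °C.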
KB-3-1 tox – qHTS assay for MDR1-selective chemotherapeutics: Primary screen using the parental adenocarcinoma cell KB-3-1; KB-3-1 viability, CellTiter-Glo ATP luminescence, 72 h; Potency, µM (top dose mostly 46.1 µM), hits mostly cytotoxic; 400,000 tested, 1.4% active; AID 1347075, 2019; note: nearly all actives have a fitted effect of over 60% in size
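Cells are dispensed, compounds pinned in, plates held at 37 °C for 72 h, then CellTiter-Glo is added and luminescence read after 10 minutes. Cell line: parental KB-3-1 in phenol-red-free DMEM, 10% FBS.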
HT1080 IDH1KD tx – qHTS for induction of synthetic lethality in tumor cells producing 2HG: qHTS for the HT-1080-IDH1KD cell line. HT-1080 IDH1 knockdown viability, ATP luminescence, 48 h. Potency, µM (top dose mostly 46.1 µM), without a hit: at the highest dose activity, negative = toxicity, hits mostly cytotoxic. 360,000 tested, 2% active;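 note: 0% = DMSO wells and -100% = cell-free medium wells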
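Knockdown cells (IDH1KD HT-1080) received compounds 2 h after plating at 750 cells/well and were kept 48 h at 37 °C in 5% FBS RPMI. A CellTiter-Glo luminescence read gave % activity for curve fitting.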
DT40 TDP1 CPT – qHTS for Inhibitors of human tyrosyl-DNA phosphodiesterase 1 (TDP1): qHTS in cells in presence of CPT. chicken DT40 Tdp1-/-;hTDP1 cells + 20 nM CPT, ATP luminescence, 48 h. Potency, µM (top dose mostly 46.2 µM), for the others: top-dose activity change, negative = growth inhibition, hits mostly inhibitors. 420,000 tested, 12% active. AID 686979, 2013; note: nearly all actives have a fitted effect of over 55% in size
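Chicken DT40 Tdp1-/- cells stably complemented with human TDP1 were seeded at 400 cells/well in medium containing 20 nM camptothecin, exposed to pin-transferred compounds, and grown at 37 °C for at least 48 hr. Viability was read as ATP luminescence.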
HT1080NT lethal – qHTS for induction of synthetic lethality in tumor cells producing 2HG: qHTS for the HT-1080-NT fibrosarcoma cell line; HT-1080-NT fibrosarcoma viability, CellTiter-Glo ATP luminescence, 48 h; Potency, µM (doses to about 46.1 µM), for inactives: top-dose activity, negative = less viability, actives largely listed as cytotoxic; 360,000 tested, 1.6% active; AID 686970, 2013;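 note: NT is the 2HG producing partner of a matched IDH1 knockdown line; 0% = DMSO-treated cells and -100% = media-only wells without cells; nearly all actives have a fitted effect of over 55% in size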
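Read-out is CellTiter-Glo luminescence after 10 minutes at room temperature, following 48 hours' compound treatment of HT-1080-NT cells (750 cells/well, RPMI, 5% FBS, 37 degrees C).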
Active calls of the source: *; [ ] = remark or other dose. Calls come from the whole dose curve; as a rule, active = well fitted curve in the direction sought with a large enough effect; inconclusive = small, poorly fitted or top-dose-only effect, or another doubt; inactive = no such curve, though single readings can be large; an effect the other way counts as inactive or inconclusive. Unless noted, % is set by controls: 0 for no effect and ±100 for the full control effect; potency is the fitted concentration of half-maximal effect.

Results for Cc1cc(C(=O)CN2C(=O)CN(C)C2=O)c(C)n1-c1cccc(S(=O)(=O)N2CCOCC2)c1 ?
KB-V1 MDR tox: inactive; DT40 TDP1 no CPT: 4.6µM*; KB-3-1 tox: inactive; HT1080 IDH1KD tx: -2%; DT40 TDP1 CPT: -17%; HT1080NT lethal: 2%

How did COc1ccccc1OCC(=O)Nc1cc(-c2ccc(C)cc2)no1 do in these assays?
KB-V1 MDR tox: inactive; DT40 TDP1 no CPT: -22%; KB-3-1 tox: inactive; DT40 TDP1 CPT: 1%

What do the screens show for `N#Cc1ccc(NC(=O)COC(=O)c2cccc(S(=O)(=O)N3CCCC3)c2)cc1`?
KB-V1 MDR tox: inactive; DT40 TDP1 no CPT: inconclusive; KB-3-1 tox: inactive; HT1080 IDH1KD tx: 0%; DT40 TDP1 CPT: -10%; HT1080NT lethal: -10%

How did C/C(=N\NC(=O)c1cc2ccccc2cc1O)c1cccs1 do in these assays?
KB-V1 MDR tox: inconclusive; DT40 TDP1 no CPT: 13µM*; KB-3-1 tox: inactive; HT1080 IDH1KD tx: inconclusive; DT40 TDP1 CPT: -21%; HT1080NT lethal: inconclusive

Results for CC(CC(=O)Nc1nnc(C(C)(C)C)s1)c1ccccc1 (centres undefined) ?
KB-V1 MDR tox: inactive; DT40 TDP1 no CPT: inconclusive; KB-3-1 tox: inactive; HT1080 IDH1KD tx: -2%; DT40 TDP1 CPT: -14%; HT1080NT lethal: -5%

How did O=C(c1cccc(F)c1)N1CCC2(CCN(Cc3ccncc3)CC2)CC1 do in these assays?
DT40 TDP1 no CPT: -23%; DT40 TDP1 CPT: 11%

How did CCOC(=O)C1=CCN(S(=O)(=O)c2ccccc2C)C1c1ccc(Cl)c(Cl)c1 (centres undefined) do in these assays?
KB-V1 MDR tox: inactive; DT40 TDP1 no CPT: inconclusive; KB-3-1 tox: inconclusive; HT1080 IDH1KD tx: inconclusive; DT40 TDP1 CPT: inconclusive; HT1080NT lethal: inconclusive

What do the screens show for `O=C(CNC(=O)c1ccco1)OCC(=O)c1ccc(Br)cc1`?
KB-V1 MDR tox: inactive; DT40 TDP1 no CPT: 3%; KB-3-1 tox: inactive; HT1080 IDH1KD tx: 8%; DT40 TDP1 CPT: 11%; HT1080NT lethal: 10%

What do the screens show for `COc1ccccc1CNc1cc(C)ccn1`?
KB-V1 MDR tox: inactive; DT40 TDP1 no CPT: -27%; KB-3-1 tox: inactive; HT1080 IDH1KD tx: -6%; DT40 TDP1 CPT: inconclusive; HT1080NT lethal: -1%

Results for Cc1cc([N+](=O)[O-])ccc1NCc1cccc2ccccc12 ?
KB-V1 MDR tox: 13µM*; DT40 TDP1 no CPT: 16µM*; KB-3-1 tox: inactive; HT1080 IDH1KD tx: -1%; DT40 TDP1 CPT: inconclusive; HT1080NT lethal: inconclusive

What do the screens show for `CCOC(=O)Cc1cc(C(=O)Nc2ccc(Br)cc2)sc1-c1ccc(C)cc1`?
KB-V1 MDR tox: inactive; DT40 TDP1 no CPT: 21µM*; KB-3-1 tox: inactive; DT40 TDP1 CPT: inconclusive

How did CCc1cccc2c(C(=O)COC(=O)[C@@H]3CC(O)CN3S(=O)(=O)c3ccccc3[N+](=O)[O-])c[nH]c12 (some centres undefined) do in these assays?
KB-V1 MDR tox: inconclusive; DT40 TDP1 no CPT: 21µM*; KB-3-1 tox: inactive; HT1080 IDH1KD tx: inconclusive; DT40 TDP1 CPT: 23µM*; HT1080NT lethal: inconclusive

Results for NC(=O)c1ccccc1NC(=O)CN1CCN(Cc2ccccc2)CC1 ?
KB-V1 MDR tox: inactive; DT40 TDP1 no CPT: -3%; KB-3-1 tox: inactive; HT1080 IDH1KD tx: 11%; DT40 TDP1 CPT: -8%; HT1080NT lethal: 6%

Results for CCC1Sc2ccccc2N(CC(=O)NC2CCCC2)C1=O (centres undefined) ?
KB-V1 MDR tox: inactive; DT40 TDP1 no CPT: -18%; KB-3-1 tox: inactive; HT1080 IDH1KD tx: 9%[9.24 µM]; DT40 TDP1 CPT: -13%; HT1080NT lethal: -22%

What do the screens show for `O=C(Nc1cccnc1)c1ccco1`?
KB-V1 MDR tox: inactive; DT40 TDP1 no CPT: 23µM*; KB-3-1 tox: inactive; HT1080 IDH1KD tx: inconclusive; DT40 TDP1 CPT: inconclusive; HT1080NT lethal: -28%

Results for CCOC(=O)c1cc2c(N)c(C(=O)c3cc(C#N)c(SC)nc3C)sc2nc1C ?
KB-V1 MDR tox: inactive; DT40 TDP1 no CPT: 10µM*; KB-3-1 tox: inactive; HT1080 IDH1KD tx: -2%[9.24 µM]; DT40 TDP1 CPT: 13µM*; HT1080NT lethal: -15%

How did Cc1ccc(C(=O)Nc2nnc(SCc3cc(=O)c4c(C)ccc(C)c4[nH]3)s2)cc1 do in these assays?
KB-V1 MDR tox: inactive; DT40 TDP1 no CPT: 10µM*; KB-3-1 tox: inconclusive; DT40 TDP1 CPT: 18µM*

What do the screens show for `CCC(=O)NC(NC(=S)Nc1ccccc1Br)C(Cl)(Cl)Cl` (centres undefined)?
KB-V1 MDR tox: inactive; DT40 TDP1 no CPT: -29%; KB-3-1 tox: inactive; HT1080 IDH1KD tx: 5%; DT40 TDP1 CPT: 5%; HT1080NT lethal: 11%

How did CCN(CC)c1ccc(-c2nc(-c3ccccc3C)no2)cc1[N+](=O)[O-] do in these assays?
KB-V1 MDR tox: inactive; DT40 TDP1 no CPT: inconclusive; KB-3-1 tox: inactive; DT40 TDP1 CPT: inconclusive

Results for Cc1ccc(-n2c(C)nnc2SCC(=O)NNC(=O)c2ccco2)cc1 ?
KB-V1 MDR tox: inactive; DT40 TDP1 no CPT: -23%; KB-3-1 tox: inactive; HT1080 IDH1KD tx: 13%; DT40 TDP1 CPT: 11%; HT1080NT lethal: 9%

Results for Cc1cccc(NC(=O)C(C)Sc2ncnc3sccc23)c1 (centres undefined) ?
KB-V1 MDR tox: inconclusive; DT40 TDP1 no CPT: 15µM*; KB-3-1 tox: inactive; HT1080 IDH1KD tx: -19%; DT40 TDP1 CPT: 18µM*; HT1080NT lethal: -10%

Results for O=C(Nc1nc(-c2ccccn2)cs1)C1COc2ccccc2O1 (centres undefined) ?
KB-V1 MDR tox: inactive; DT40 TDP1 no CPT: 5.2µM*; KB-3-1 tox: inactive; HT1080 IDH1KD tx: inconclusive; DT40 TDP1 CPT: 3.3µM*; HT1080NT lethal: inconclusive

What do the screens show for `CC1CN(C(=O)c2cc(S(=O)(=O)N3CCN(c4ccccc4)CC3)ccc2Cl)CC(C)O1` (centres undefined)?
KB-V1 MDR tox: inconclusive; DT40 TDP1 no CPT: 2.1µM*; KB-3-1 tox: inactive; HT1080 IDH1KD tx: -13%; DT40 TDP1 CPT: 3.7µM*; HT1080NT lethal: -7%
